Inconclusive results are not listed. Unmarked numbers belong to inactive results. The source made the active and inactive calls. The call rests on the fitted dose curve; in most records, active means well fitted inhibition curve with a large enough effect; inconclusive means small, poorly fitted or top-dose-only effect; inactive means flat fitted curve, though single readings scatter.
target: Phospholipid hydroperoxide glutathione peroxidase GPX4 (Homo sapiens) (UniProt P36969); assay: Primary qHTS Assay for Inhibitors of Recombinant Selenoprotein Glutathione Peroxidase 4 (GPX4) (AID 1845192); conditions: recombinant GPX4, GR-coupled NADPH fluorescence, 15 min; series mostly up to 50 µM; activity change, negative = inhibition: at the top concentration; further: nearly all actives have a fitted effect of over 65% in size
From the text: Assay Provider: Elias S.J. Arner MD PhD.
Department of Medical Biochemistry and Biophysics
Karolinska Institutet, Solna, Stockholm, Sweden
Selenoprotein glutathione peroxidases (GPX), like the ubiquitously expressed GPX1 and the ferroptosis modulator GPX4, enact their antioxidant activities by reducing hydroperoxides using glutathione. […] GPX1 and GPX4 inhibitors have thus shown promise as anti-cancer agents. Existing inhibitors are often promiscuous, or modulate GPX activity only indirectly, so novel direct inhibitors identified through screening against GPX1 and GPX4 could be valuable. Here, we developed optimized glutathione reductase (GR)-coupled GPX assays for the biochemical high-throughput screen (HTS) of almost 12,000 compounds with known mechanisms of action. Initial hits were triaged using a GR counter-screen, assessed for isoform specificity using a separate GPX2 assay, and were assessed for general selenocysteine-targeting activity using a thioredoxin reductase (TXNRD1) assay. With this suite of assays, we identified novel GPX1/GPX2- and GPX4-specific inhibitors and can here present a validated pipeline for future discovery research for selenoprotein-targeting agents.
SEQUENCE No. (e.g., 1, 2, 3, etc.); […] (e.g., Cells, Incubation, Reagent, etc.); VALUE; DESCRIPTION.
1; Reagent 1; 3 uL; 333.33 nM GPx4 enzyme or no enzyme control in 1536-well, black, solid Greiner assay plate.
2; Compound; 25 nL; Kalypsis pin tool (Wako USA) equipped with a 1536-well pin head.
3; Incubation; 30 min; room temperature.
4; Reagent 2; 1 uL; 500 nM GR, 5 mM GSH, 2.5 mM NADPH solution
5; Reagent 3; 1 uL; 2.5 mM CHP in 50% EtOH.
6; Detection; Fluorescence; ViewLux microplate reader, excitation 340 nm and emission 450 nm.
7; Incubation; 15 min; room temperature.
8; Detection; Fluorescence; ViewLux microplate reader, excitation 340 nm and emission 450 nm.
NOTES (numbers refer to Sequence numbers above)
1. 3 µL of 333.33 nM GPX4 and 0.016% BSA in assay buffer (50 mM Tris-HCl, 2 mM EDTA (pH 7.5), 150 mM NaCl) was added to columns 3-48 of 1536-well plates using a BioRAPTR Flying Reagent Dispenser (Let's Go Robotics (LGR), Carlsbad, CA). A no-enzyme control (0.01% BSA in TES assay buffer) was added to columns 1-2.
2. 25 nL, library and DMSO controls were added to each well with a pin tool (Kalypsys).
3. The assay plates were incubated for 30 minutes at room temperature.
4. 1 µL of master mix (500 nM glutathione reductase (GR), 5 mM reduced glutathione (GSH), 2.5 mM NADPH in assay buffer) was added.
5. 1 µL of cumene hydroperoxide (CHP) ([2.5 mM] in 50% EtOH) was then added within 5 minutes to initiate the reaction. Final concentrations were: 200 nM GPX4, 1 mM GSH, 0.5 mM CHP, 0.5 mM NADPH, 100 nM GR, 0.01% BSA.
6. Initial fluorescence readout (t=0) at 340/450 nm was measured using a ViewLux multimodal detector (PerkinElmer, Waltham, MA).
8. Endpoint fluorescence readout (t=15) at 340/450 nm was measured 15 min after room temperature incubation.
On the % scale 0 is the no-effect control and ±100 the full control effect; potency means the concentration at half of the fitted maximal effect.

Chain of Phospholipid hydroperoxide glutathione peroxidase GPX4 (Homo sapiens) (P36969 whole entry, looked up): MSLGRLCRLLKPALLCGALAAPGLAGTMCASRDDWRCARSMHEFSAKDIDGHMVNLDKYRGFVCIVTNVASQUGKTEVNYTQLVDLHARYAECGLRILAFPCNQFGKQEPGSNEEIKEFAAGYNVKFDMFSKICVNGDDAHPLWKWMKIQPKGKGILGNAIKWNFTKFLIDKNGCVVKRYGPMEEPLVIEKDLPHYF

Row | SMILES | activity change, negative = inhibition | outcome | Potency
1 | CCCOC(=O)Cc1ccc(OCC(=O)N(CC)CC)c(OC)c1 | -21.2% [at 27.8 µM] | – | –
2 | CCCCCCCCCCCC[N+](C)(C)CCOc1ccccc1 | – | inactive | –
3 | CCOC(=O)C1(c2ccccc2)CCN(CCc2ccc(N)cc2)CC1 | -22.7% | – | –
4 | CC(Cc1ccccc1)NCc1ccccc1Cl (stereo not given) | – | inactive | –
5 | Cc1cccc(Cc2cnc[nH]2)c1C | – | inactive | –
6 | C[C@]12CC[C@H](O)CC1=CC[C@@H]1[C@@H]2CC[C@]2(C)C(=O)CC[C@@H]12 | – | – | inactive
7 | C#C[C@]1(O)CC[C@H]2[C@@H]3CCC4=CC(=O)CCC4=C3C=C[C@@]21CC | – | – | 10 µM (active)
8 | CC(CC(C(N)=O)(c1ccccc1)c1ccccc1)N(C)C (stereo not given) | – | inactive | –
9 | O=C(O)Cc1ccccc1 | -1.74% | – | –
10 | Clc1ccc(CO/N=C(\Cn2ccnc2)c2ccc(Cl)cc2Cl)c(Cl)c1 | 4.36% | – | –
11 | NC(=O)OCCCc1ccccc1 | – | inactive | –
12 | Clc1ccc(CSC(Cn2ccnc2)c2ccc(Cl)cc2Cl)cc1 (stereo not given) | 2.82% | – | –
13 | N#Cc1nn(-c2c(Cl)cc(C(F)(F)F)cc2Cl)c(N)c1S(=O)C(F)(F)F (stereo not given) | – | inactive | –
14 | CNC(C)Cc1ccccc1OC (stereo not given) | 4.08% | – | –
15 | O=C(NC(=O)c1c(F)cccc1F)Nc1cc(Cl)c(OC(F)(F)C(F)C(F)(F)F)cc1Cl (stereo not given) | 2.34% | – | –
16 | COc1ccc(C(=O)N2CCCC2=O)cc1 | – | – | inactive
17 | CC[C@H]1C[C@H]2[C@@H]3CCC4=CC(=O)CC[C@@H]4[C@H]3CC[C@]2(C)[C@H]1O | – | inactive | –
18 | Clc1ccc(C(OCCN2CCCCC2)c2ccccc2)cc1 (stereo not given) | – | inactive | –
19 | Cc1nnc2n1-c1sc(CCc3ccc(CC(C)C)cc3)cc1C(c1ccccc1Cl)=NC2C (stereo not given) | – | – | 25.5 µM (active)
20 | CC1COC2(c3ccccc3Cl)c3cc(Cl)ccc3NC(=O)CN12 (stereo not given) | -8.68% | – | –

Row | SMILES | activity change, negative = inhibition | outcome | Potency
21 | CC(C)C(Br)C(=O)NC(N)=O (stereo not given) | -14.3% | – | –
22 | O=C(N[C@@H]1N=C(c2ccccc2F)c2cccc3c2N(CC3)C1=O)c1cc2ccccc2[nH]1 | -4.04% [at 15.3 µM] | – | –
23 | COc1ccc(CN2CCNCC2)c(OC)c1OC | – | inactive | –
24 | CCOC(=O)NC(C)(C)Cc1ccc(Cl)cc1 | 2.55% | – | –
25 | CC1=C2[C@H]3OC(=O)[C@@H](C)[C@@H]3CC[C@@]2(C)C=CC1=O | – | inactive | –
26 | CC#C[C@]1(O)CC[C@H]2[C@@H]3C[C@H](C)C4=CC(=O)CC[C@]4(C)[C@H]3CC[C@@]21C | -20.2% | – | –
27 | CN(C)C(=S)SSC(=S)N(C)C | 3.71% | – | –
28 | CN1C2CCC(C)(C)C1CC(OC(=O)C(O)(c1cccs1)c1cccs1)C2 (stereo not given) | -3.94% | – | –
29 | Cc1nnc2n1-c1sc(CCC(=O)N3CCOCC3)cc1C(c1ccccc1Cl)=NC2 | 1.57% | – | –
30 | C[C@@H]1O[C@@H](O[C@@H]2C=C3CC[C@@H]4[C@H](CC[C@]5(C)[C@@H](c6ccc(=O)oc6)CC[C@]45O)[C@@]3(C)CC2)[C@H](O)[C@H](O)[C@H]1O | – | – | inactive
31 | COP(=O)(OC)OC=C(Cl)Cl | -0.944% | – | –
32 | C#C[C@]1(O)C=C[C@H]2[C@@H]3CCC4=CC(=O)CC[C@@H]4[C@H]3CC[C@@]21CC | – | – | inactive
33 | CC(C)(O)C(Cl)(Cl)Cl | -9.25% | – | –
34 | Cc1ccc([N+](=O)[O-])[c]2c1[O][Hg]2 | – | inactive | –
35 | CCC1(c2cccc(O)c2)CCCCN(C)C1 (stereo not given) | – | inactive | –
36 | CN(C)C(=O)Oc1cc(OC(=O)N(C)C)cc(C(O)CNC(C)(C)C)c1 (stereo not given) | 0.0456% | – | –
37 | CCCCC1C(=O)NC(=O)N(C2CCCCC2)C1=O (stereo not given) | 1.95% | – | –
38 | Oc1ccc([C@H]2CNCc3c2ccc(O)c3O)cc1O | -13.3% | – | –
39 | C=CCOC(Cn1ccnc1)c1ccc(Cl)cc1Cl (stereo not given) | – | inactive | –
40 | CCOC(=O)c1cncn1C(C)c1ccccc1 (stereo not given) | – | – | inactive

Reference: PubChem BioAssay (NCATS)
